Data: PubChem BioAssay AID1159580 (chemical genetic matrix, 2015)
Values joined by “and” are separate entries in the source; they are usually repeats but may differ in a detail not shown here. Equal values may be shown once. Out of some 5,500 compounds screened, about 2,000 (36%) were called active. Another 18% or so got no clear call; they are omitted. Cut-off read from the data, not from the text of the source: active = normalized growth mostly below about 0.91 (no sharp cut-off); inconclusive = no clear call, values can overlap the other calls; inactive = mostly above about 0.92. This is one part of the list.

Test: chemical genetic growth profiling, strain panel (AID 1159580);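 note: tested at 20 µM; growth read once vehicle control cultures reached saturation at 30 °C; 1 = growth at the plate median or of vehicle wells; lower values mean less growth of the strain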
Details: S. cerevisiae deletion strains, growth OD

Measured: normalized growth

O=C(O)CCCCCCCC(=O)O
inactive: locus YAL013W, strain DEP1, stronger effect = lower value 0.991 | locus YAL021C, strain ccr4, stronger effect = lower value 1.02 | locus YAL026C, strain drs2, stronger effect = lower value 1.04 | locus YAL030W, strain snc1, stronger effect = lower value 1.02 | locus YAL040C, strain CLN3, stronger effect = lower value 1.01 | locus YBL061C, strain skt5, stronger effect = lower value 1.01 | locus YBR009C, strain hhf1, stronger effect = lower value 1.01 | locus YBR021W, strain FUR4, stronger effect = lower value 0.999 | locus YBR023C, strain chs3, stronger effect = lower value 1.01 | locus YBR171W, strain sec66, stronger effect = lower value 1.03 | locus YBR229C, strain ROT2, stronger effect = lower value 0.956 | locus YBR231C, strain swc5, stronger effect = lower value 1.01 | locus YBR279W, strain paf1, stronger effect = lower value 0.991 | locus YCL011C, strain gbp2, stronger effect = lower value 1.02 | locus YCL016C, strain dcc1, stronger effect = lower value 1.03 | locus YCL029C, strain bik1, stronger effect = lower value 0.969 | locus YCL069W, strain vba3, stronger effect = lower value 1.02 | locus YCR088W, strain abp1, stronger effect = lower value 1.02 | locus YDL005C, strain med2, stronger effect = lower value 0.986 | locus YDL035C, strain GPR1, stronger effect = lower value 0.994 | locus YDL040C, strain nat1, stronger effect = lower value 0.999 | locus YDL074C, strain BRE1, stronger effect = lower value 0.982 | locus YDL101C, strain DUN1, stronger effect = lower value 0.981 | locus YDL134C, strain PPH21, stronger effect = lower value 0.96 | locus YDL185W, strain tfp1, stronger effect = lower value 0.982 | locus YDL192W, strain arf1, stronger effect = lower value 0.984 | locus YDR001C, strain nth1, stronger effect = lower value 1.03 | locus YDR069C, strain doa4, stronger effect = lower value 1 | locus YDR101C, strain arx1, stronger effect = lower value 0.991 | locus YDR137W, strain rgp1, stronger effect = lower value 0.99 | locus YDR150W, strain NUM1, stronger effect = lower value 0.974 | locus YDR159W, strain sac3, stronger effect = lower value 0.997 | locus YDR162C, strain NBP2, stronger effect = lower value 0.994 | locus YDR195W, strain ref2 0.997 | locus YDR297W, strain sur2, stronger effect = lower value 0.996 | locus YDR318W, strain mcm21, stronger effect = lower value 0.981 | locus YDR334W, strain swr1, stronger effect = lower value 1 | locus YDR335W, strain msn5, stronger effect = lower value 1 | locus YDR363W, strain ESC2, stronger effect = lower value 0.994 | locus YDR388W, stronger effect = lower value 0.98 | locus YDR392W, strain spt3, stronger effect = lower value 1.04 | locus YDR502C, strain sam2, stronger effect = lower value 0.986 | locus YEL003W, strain gim4, stronger effect = lower value 1.02 | locus YEL037C, strain rad23, stronger effect = lower value 1 | locus YEL061C, strain CIN8 (second series), stronger effect = lower value 1.03 | locus YEL061C, strain CIN8, stronger effect = lower value 0.989 | locus YER002W, strain NOP16, stronger effect = lower value 1.01 | locus YER015W, strain faa2, stronger effect = lower value 1 | locus YER016W, strain bim1, stronger effect = lower value 1.02 | locus YER110C, stronger effect = lower value 0.971 | locus YER111C, strain swi4, stronger effect = lower value 1.01 | locus YER155C, strain BEM2 (second series), stronger effect = lower value 1.07 | locus YER155C, strain BEM2, stronger effect = lower value 1 | locus YER167W, strain BCK2, stronger effect = lower value 1.02 | locus YFR010W, strain ubp6, stronger effect = lower value 1.01 | locus YGL078C, strain dbp3, stronger effect = lower value 0.983 | locus YGL086W, strain mad1, stronger effect = lower value 1 | locus YGL167C, strain pmr1, stronger effect = lower value 1.02 | locus YGL173C, strain kem1, stronger effect = lower value 1.02 | locus YGL227W, strain vid30, stronger effect = lower value 1.02 | locus YGL240W, strain doc1, stronger effect = lower value 1.01 | locus YGL248W, strain PDE1, stronger effect = lower value 0.992 | locus YGL253W, strain hxk2, stronger effect = lower value 1.02 | locus YGR078C, strain PAC10, stronger effect = lower value 0.99 and 1.01 | locus YGR135W, strain pre9, stronger effect = lower value 0.988 | locus YGR229C, strain SMI1, stronger effect = lower value 1 and 0.991 | locus YGR252W, strain gcn5, stronger effect = lower value 0.961 | locus YHR013C, strain ard1, stronger effect = lower value 1.04 | locus YHR027C, strain rpn1, stronger effect = lower value 1 | locus YHR030C, strain SLT2, stronger effect = lower value 0.993 and 0.979 | locus YHR079C, strain IRE1 (second series), stronger effect = lower value 0.988 | locus YHR079C, strain IRE1, stronger effect = lower value 0.982 | locus YHR094C, strain hxt1, stronger effect = lower value 0.995 | locus YHR129C, strain ARP1, stronger effect = lower value 0.96 | locus YHR142W, strain chs7, stronger effect = lower value 1.05 | locus YHR200W, strain rpn10, stronger effect = lower value 0.991 | locus YIL066C, strain RNR3, stronger effect = lower value 0.976 | locus YIL073C, strain SPO22, stronger effect = lower value 0.952 | locus YIL125W, strain kgd1, stronger effect = lower value 0.999 | locus YIR030C, strain dcg1, stronger effect = lower value 0.986 | locus YJL092W, strain hpr5, stronger effect = lower value 1.03 | locus YJL095W, strain BCK1 (second series), stronger effect = lower value 1.01 | locus YJL095W, strain BCK1, stronger effect = lower value 1.03 and 0.992 | locus YJL115W, strain asf1, stronger effect = lower value 1.01 | locus YJL129C, strain trk1, stronger effect = lower value 1.01 | locus YJL134W, strain LCB3, stronger effect = lower value 0.991 | locus YJL154C, strain vps35, stronger effect = lower value 1.03 | locus YJL164C, strain tpk1, stronger effect = lower value 1.03 | locus YJL166W, strain qcr8, stronger effect = lower value 1.02 | locus YJL168C, strain set2, stronger effect = lower value 0.99 | locus YJL187C, strain SWE1 (second series), stronger effect = lower value 0.976 | locus YJR043C, strain POL32, stronger effect = lower value 0.994 | locus YJR066W, strain TOR1, stronger effect = lower value 0.965 | locus YJR075W, strain HOC1, stronger effect = lower value 0.985 and 0.983
